# High-throughput results as filed in PubChem.
# ClpP mod = qHTS Assay for Activators of ClpP | purified B. subtilis ClpP, FRET peptide cleavage, 20 min | Potency, µM (series often up to 57.5 µM), for inactives: at the top dose activity change, negative = active | actives 1.9% (n = 340,000) | AID 651965, 2013; active = well fitted falling curve with a large enough effect; inconclusive = small, poorly fitted or top-dose-only effect; inactive = no such curve, though single readings can be large or run the other way; note: the source files actives as falling curves though it sought activators and does not explain the sign; nearly all actives have a fitted effect of over 65% in size
#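 FRET quenching reversal measured ClpP activation: 10 microg/mL B. subtilis ClpP at pH 8 with the FRET-FV decapeptide, read at 430 nm after 320 nm excitation. The 20-min minus 0-min signal was scaled between DMSO/no-enzyme wells and ADEP (5.8 microM final).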
# RORgamma inh = qHTS for inhibitors of ROR gamma transcriptional activity; Nuclear receptor ROR-gamma (Mus musculus), P51450; actives 5.4% (n = 310,000); Potency, µM (highest dose often 53.6 µM), inactives show top-dose activity change, negative = inhibition, usual class: inhibitors; Drosophila S2 Gal4-RORgamma UAS-luciferase reporter, 20 h; AID 2551, 2010; note: % is set by controls: 0 for no effect and ±100 for the full control effect; nearly all actives have a fitted effect of over 60% in size
# Target sequence (P51450 whole entry, looked up, the tested form may be a part): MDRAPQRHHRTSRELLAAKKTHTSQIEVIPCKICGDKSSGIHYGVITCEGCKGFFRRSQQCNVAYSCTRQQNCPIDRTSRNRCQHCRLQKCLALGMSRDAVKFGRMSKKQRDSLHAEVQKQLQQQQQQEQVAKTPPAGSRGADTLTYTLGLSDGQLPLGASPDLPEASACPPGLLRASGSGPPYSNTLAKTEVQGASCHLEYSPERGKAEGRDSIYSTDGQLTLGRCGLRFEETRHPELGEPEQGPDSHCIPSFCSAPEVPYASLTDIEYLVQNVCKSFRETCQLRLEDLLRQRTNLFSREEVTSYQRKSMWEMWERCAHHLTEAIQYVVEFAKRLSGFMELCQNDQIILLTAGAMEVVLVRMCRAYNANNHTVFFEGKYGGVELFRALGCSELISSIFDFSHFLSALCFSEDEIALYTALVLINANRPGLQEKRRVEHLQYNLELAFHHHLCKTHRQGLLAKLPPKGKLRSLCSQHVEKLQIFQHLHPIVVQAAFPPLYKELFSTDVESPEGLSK
#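 Luminescence from a UAS-regulated Photinus luciferase reporter in stably transfected Drosophila Schneider cells is measured; decreased signal marks ROR gamma inhibition. Fusion expression is induced by 700 uM copper sulfate for 20 hr.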
# VP16 counter = VP16 counterscreen qHTS for inhibitors of ROR gamma transcriptional activity; Drosophila S2 Gal4-VP16 UAS-luciferase, luminescence, 20 h; actives 3.5% (n = 310,000); Potency, µM (doses to about 53.6 µM), inactives show at the top dose activity, negative = inhibition, actives largely listed as inhibitors;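 note: Gal4-VP16 expression switched on by copper sulfate through the metallothionein promoter; % is set by controls: 0 for no effect and ±100 for the full control effect; nearly all actives have a fitted effect of over 50% in size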
# Sfp inh = qHTS Assay for Inhibitors of Bacillus subtilis Sfp phosphopantetheinyl transferase (PPTase); AID 1490, 2009; Potency, µM, inactives show largest response in the series, negative = inhibition, usual class: inhibitors; Biochemical Sfp PPTase activity, qHTS; actives 3.5% (n = 310,000);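 note: the enzyme is Sfp with the accession as filed and its product quenches rhodamine fluorescence; 0% = enzyme reaction without inhibitor and -100% = no enzyme wells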
#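 Fluorescence-quenching assay with 15 nM Sfp, 5 uM rhodamine-CoA and 12.5 uM BHQ-2-labelled ybbR peptide in pH 7.6 Hepes/MgCl2 buffer. Enzyme was pre-incubated with compound for 15 min at room temperature. Rate was taken from the 30-min fluorescence change (525/598 nm).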
# Epigenetic reg = Quantitative High-Throughput Screen for Regulators of Epigenetic Control; AID 1865, 2009; actives 0.2% (n = 280,000); murine LDR cells, GFP reporter derepression, 30 h; Potency, µM (top dose mostly 53.9 µM), for the others: at the highest dose GFP activation, actives largely listed as activators; note: % of control where 0% means no effect; nearly all actives have a fitted effect of over 60% in size
#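 Reporter derepression read as number of fluorescent GFP-positive objects, 20-120 um in size, counted by laser-scanning cytometer. Mouse LDR line with an epigenetically silenced CMV-GFP locus; compound incubation 30 h, 37 C.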
# PINK1 expr mod = A Quantitative High throughput Screen to Identify Chemical Modulators of PINK1 Expression | PINK1 immunofluorescence, high-content cytometry, 24 h | Potency, µM (titrated, usually from 76.6 µM), without a hit: at the top dose activation (PINK1 increase), most hits filed as activators | actives 0.2% (n = 410,000) | AID 624263, 2012; active = well fitted activation curve with a large enough effect; inconclusive = small, poorly fitted or top-dose-only effect; cell line not stated here; note: % of control where 0% means no effect; nearly all actives have a fitted effect of over 65% in size
#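 Measures PINK1 amount and localization on or inside mitochondria by immunofluorescence. Stable cells get compounds at 5 concentrations for 24 hours before fixation and staining; CCCP controls included.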
# Numbers without * were called inactive; ? = inconclusive; . = no result shown; [ ] = another dose, or the depositor's remark. Hits are enriched below; roughly 8.1% of the tested compounds scored in any of these assays. Unless noted, calls come from the whole dose curve; as a rule, active = well fitted curve in the direction sought with a large enough effect; inconclusive = small, poorly fitted or top-dose-only effect, or another doubt; inactive = no such curve, though single readings can be large; an effect the other way counts as inactive or inconclusive. Potency is the fitted concentration of half-maximal effect.
SMILES,ClpP mod,RORgamma inh,VP16 counter,Sfp inh,Epigenetic reg,PINK1 expr mod
CCOc1ccc(N(CC(=O)N/N=C/c2ccccn2)S(=O)(=O)c2ccc(Cl)cc2)cc1,-1%,10µM*,?,4%,.,5%
CC1=C(C(=O)Nc2ccccc2)C(c2ccccc2[N+](=O)[O-])NC(=O)N1 (stereo unspecified),-3%,7%,5%,20µM*,1%,-2%
CCOc1ccccc1CNC(=O)c1ccc(N2Cc3ccccc3Oc3ncccc32)s1,?,.,.,.,6%,4%
Cc1ncc(C23CC4CC(CC(C4)C2)C3)[nH]1,0%,-15%,-3%,11%,2%,-1%
CC(=O)c1ccccc1-c1ccc2c(c1)CC(CNC(=O)C[C@@H]1C[C@@H](C)NC(=S)N1)O2 (stereo partly specified),.,.,.,.,.,0%
C/C(=N/NC(=O)c1ccccn1)c1ccc(O)cc1,0%,-8%,-3%,-25%,-1%,2%
Cc1ccc(Cn2c(SCCN3CCCCC3)nc3c2c(=O)[nH]c(=O)n3C)cc1,1%,-25%,-2%,11µM*,0%,-1%
Fc1ccc(NC(=S)Nc2cccc3ccccc23)cc1,4%,?,?,-23%,.,1%
O=C(COC(=O)c1cc(NS(=O)(=O)c2cccs2)ccc1O)Nc1cc(Cl)ccc1Cl,3%,?,13µM*,-12%,0%,9%
CCCn1c(C(C)Nc2nc(-c3ccc(Cl)c([N+](=O)[O-])c3)cs2)nc2ccccc21 (stereo unspecified),-1%,13µM*,?,-9%,.,6%
COC(=O)c1ccc2c(c1)N(Cc1cc(C)ccc1C)C(=O)c1ccccc1S2=O (stereo unspecified),.,-16%,-2%,23%,0%,.
CCC(C)Sc1oc(-c2ccco2)nc1S(=O)(=O)c1ccc(Cl)cc1 (stereo unspecified),-20%,.,.,.,0%,0%
O=C(Oc1cccc(C(=S)N2CCCCC2)c1)c1ccccc1,-2%,-31%,-10%,-22%,3%,0%
O=C(N/N=C\c1ccc(Cl)cc1)c1sccc1-n1cccc1,0%,?,-8%,17%,-1%,13%
CCCOc1ccc(CNC(=O)CCCn2nc(C)c3sc4ccccc4c3c2=O)cc1,-2%,.,.,.,-4%,1%
Cc1cc2ccccc2c(=O)n1CC(=O)N1CCN(c2cccc(Cl)c2)CC1,-27%,-20%,4%,-3%,-3%,3%
O=C(CCCOc1ccc(Cl)cc1Cl)N/N=C/c1ccccc1O,-7%,8.9µM*,-83%,3%,0%,9%
Cc1nnc(N2CCCC(C(=O)NCc3ccc(OC(C)C)cc3)C2)c2nn(-c3ccccc3)c(C)c12 (stereo unspecified),4%,-5%,-20%,89µM*,.,2%
COc1cccc(NC(=O)CSC2=Nc3ccccc3C3=NC(CC(=O)NCc4ccc5c(c4)OCO5)C(=O)N23)c1 (stereo unspecified),-2%,.,.,.,-1%,5%
CCOC(=O)C1C(=O)NC(SCC(N)=O)=C(C#N)C1c1ccccc1OCC (stereo unspecified),-1%,1%,7%,16µM*,0%,2%
COc1ccccc1NS(=O)(=O)c1cccc(C(=O)N/N=C/c2ccc(N3CCOCC3)cc2)c1,-9%,-52%,-12%,13%,0%,4%
CCOC(=O)c1sc2nc(-c3ccccc3)ccc2c1N,-8%,2.5µM*,?,-21%,-3%,1%
CC(=O)n1cc(/C=N/NC(=O)c2ccccc2O)c2ccccc21,-7%,2.8µM*,3.5µM*,5%,.,0%
CCCCn1cnc2c(=S)nc(N)[nH]c21,.,-34%,-3%,14µM*,1%,-2%
Cc1cc(/C=C2\C(=N)N3N=C(S(C)(=O)=O)SC3=NC2=O)c(C)n1Cc1ccccc1,.,23%,11%,45µM*,4%,11%
Cc1ccc(NC(=O)c2cccnc2)cc1S(=O)(=O)N(C)C,.,38%,-11%,11%,1%,1%
